PubChem BioAssay (NCI)
About 79,000 compounds went through this panel and 15% of them were active in at least one assay; those are over-represented in the sample as a whole. Activity calls are given as the source filed them. No stated cut-off is given here; in the data, active means growth inhibition above about 70%; inactive means the rest.

How the values were obtained:
[1] = NCI Yeast Anticancer Drug Screen. Data for the rad50 strain (AID 155);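 further: 0% = growth of vehicle-only cultures of the same strain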; settings: S. cerevisiae rad50 strain growth inhibition; at 50.0 µM; stronger effect = higher value
In short: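 Compounds were tested on a yeast strain with an engineered DNA damage repair alteration; the reported value is growth inhibition normalised to vehicle treatment.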

[2] = NCI Yeast Anticancer Drug Screen. Data for the mec2-1 strain (AID 157); settings: S. cerevisiae mec2-1 strain, at 50.0 µM, stronger effect = higher value
In short: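 Mutant yeast (mec2-1) grown with compound; growth inhibition relative to vehicle control reported.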

[3] = NCI Yeast Anticancer Drug Screen. Data for the sgs1 mgt1 strain (AID 161);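 further: 0% = growth of cultures given vehicle only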; settings: S. cerevisiae sgs1 mgt1 strain, at 50.0 µM, stronger effect = higher value
In short: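 This yeast growth screen uses a strain with defined DNA-repair lesions; compound-treated growth is compared with vehicle-treated growth.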

[4] = NCI Yeast Anticancer Drug Screen. Data for the cln2 rad14 strain (AID 165);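 further: 0% = growth equal to vehicle treated cultures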; settings: S. cerevisiae cln2 rad14 strain, at 50.0 µM, stronger effect = higher value
In short: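 Readout is yeast growth inhibition versus vehicle-treated controls, using a strain with cln2 and rad14 alterations exposed to compound.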

[5] = NCI Yeast Anticancer Drug Screen. Data for the bub3 strain (AID 167); settings: S. cerevisiae bub3 mutant strain, at 50.0 µM, stronger effect = higher value
In short: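 Growth of a checkpoint-deficient yeast mutant is measured after compound exposure. Values represent inhibition relative to vehicle.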

[6] = NCI Yeast Anticancer Drug Screen. Data for the mlh1 rad18 strain (AID 175); settings: S. cerevisiae mlh1 rad18 strain growth inhibition; at 50.0 µM; stronger effect = higher value
In short: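 Genetically defined yeast (DNA repair-deficient) exposed to compounds; growth inhibition determined relative to vehicle.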

Measured: growth inhibition

CC(C)(CN1CCCCC1)C(=O)/C=C/c1ccc(Cl)cc1
inactive: [1] 34.6% | [2] 11.9% | [3] 36.2% | [4] 38.5% | [5] 12.6% | [6] 46.7%

C=C1CN=C(Nc2ccc(F)cc2F)S1
inactive: [1] -0.15% | [2] 7.3% | [3] -14.6% | [4] 8.15% | [5] 1.75% | [6] 2.65%

CCC(=O)N(O)C(C)(C)C
inactive: [1] 10.8% | [2] 0.65% | [3] 14.7% | [4] 7.55% | [5] 7.2% | [6] 22.1%

CCOC(=O)c1nnsc1NC(=O)Nc1ccc(Cc2ccc(NC(=O)Nc3snnc3C(=O)OCC)cc2)cc1
inactive: [1] -14.3% | [2] 8.25% | [3] 12.2% | [4] 18.3% | [5] 5.45% | [6] 10.3%

OC1(c2ccccc2)c2ccccc2NC2=NCCN21 (stereo unspecified)
inactive: [1] -14.7% | [2] -12.4% | [3] -10.7% | [4] -10.5% | [5] -45.9% | [6] -16.9%

CN(Cc1nc2c(N)nc(N)nc2nc1N)c1ccc(C(=O)NC(CCC(=O)O)C(=O)O)cc1 (stereo unspecified)
inactive: [1] 7.65% | [2] 42.2% | [3] 22.3% | [4] -7.4% | [5] -1.95% | [6] -26.1%

O=C1C2C3C=CC(CC3)C2C(=O)C2C3C=CC(C3)C12 (stereo unspecified)
inactive: [1] 1.15% | [2] 24.1% | [3] 26.9% | [4] -14.8% | [5] -1.45% | [6] 32.3%

Cc1cc2nc(-c3cc4cc(Cl)cc(Cl)c4oc3=O)[nH]c2cc1C
inactive: [1] 10.6% | [2] 17.8% | [3] 2.7% | [4] -5.4% | [5] 17.2% | [6] -0.4%

O=C(COc1c(Cl)cc(Cl)c2ccccc12)NC1c2ccccc2Oc2ccccc21
inactive: [1] 22.6% | [2] 0.4% | [3] 34.1% | [4] 7.45% | [5] 10.2% | [6] 14.4%

CC1(C)CCC2(CO)C(=C3C=CC4C5(C)CCC(O)C(C)(CO)C5CCC4(C)C3(C)CC2O)C1 (stereo unspecified)
inactive: [1] 0.45% | [2] -31.8% | [3] -0.75% | [4] -3.35% | [5] -9.5% | [6] 11.4%

Cc1n[nH]c(=O)n1-n1cccc1
inactive: [1] -10.1% | [2] -5.35% | [3] -35.5% | [4] 7.1% | [5] -37.2% | [6] 2.55%

CCCCC/C(=N\NC(N)=O)C1=CCCCC1
inactive: [1] 13.1% | [2] 7.6% | [3] -9.6% | [4] -19.9% | [5] -25.4% | [6] 18.4%

CCCC(=O)OCC(O)CO (stereo unspecified)
inactive: [1] 12.2% | [2] 1.5% | [3] 1.3% | [4] 18.5% | [5] 4.1% | [6] 18.6%

CC(O)CN1CCOCC1 (stereo unspecified)
inactive: [1] 9.55% | [2] 2.2% | [3] -0.1% | [4] 15.2% | [5] -9.85% | [6] 3.55%

CCN1CC(O)Cc2ccccc21 (stereo unspecified)
inactive: [1] -3.55% | [2] 8.55% | [3] 11.2% | [4] 1.4% | [5] -8.35% | [6] -3.5%

CCN(/N=C1\CC2C=CCN(C2)C(=O)Cc2c1[nH]c1ccccc21)S(=O)(=O)c1ccc(C)cc1 (stereo unspecified)
inactive: [1] 30.9% | [2] 12.1% | [3] 39.2% | [4] 23.6% | [5] 20.5% | [6] 19.4%

C=C[C+](CCCC)C(=O)[O-]
inactive: [1] -20.2% | [2] -24.1% | [3] -11.1% | [4] -19.8% | [5] -12.8% | [6] -34.9%

CCOC(=O)C(Cl)Cc1ccccc1 (stereo unspecified)
inactive: [1] 4.75% | [2] 13.4% | [3] 13.4% | [4] 5.45% | [5] -5.15% | [6] 1.9%

N=c1nc2ccc3ccccc3c2nn1-c1ccc([N+](=O)[O-])cc1
active: [1] 88%
inactive: [2] 16.4% | [3] 13.8% | [4] -5.4% | [5] 18.6% | [6] 27.2%

CCOC(=O)c1ccc(NC(=O)CCCCl)cc1
inactive: [1] 6.15% | [2] -14.2% | [3] -8.75% | [4] 8.55% | [5] 12.7% | [6] -24.3%

N#Cc1ccc(OCCCCCOc2ccc(C#N)cc2)cc1
inactive: [1] -11.2% | [2] -0.65% | [3] -1.15% | [4] -43.1% | [5] -2.6% | [6] -5.8%
